Screening data from PubChem BioAssay.
D1 ag = Allosteric Agonists of the Human D1 Dopamine Receptor: qHTS | D(1A) dopamine receptor (Homo sapiens), P21728 | HEK293 T-REx D1 cells, calcium flux, agonist mode | activation, % at 2 µM | 360,000 compounds, 1% hits | AID 504660, 2011
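Agonism was scored from calcium flux recorded over 180 s (1 read/s) after pintool compound addition, following a 10-cycle baseline. Cells were inducible force-coupled HEK293 TREx D1, plated overnight at 30 C and loaded with no-wash calcium dye.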
D1 PAM = Potentiators of Human D1 Dopamine Receptor: qHTS; D(1A) dopamine receptor (Homo sapiens), P21728; HEK293 TREx D1 cells, calcium flux, dopamine EC20 potentiation; potentiation, % at 10 µM; 360,000 compounds, 0.036% hits; AID 504651, 2011; in the data active = potentiation above about 30%
D1 antag = Antagonist of Human D 1 Dopamine Receptor: qHTS | D(1A) dopamine receptor (Homo sapiens), P21728 | HEK293 TREx D1 cells, calcium flux, dopamine EC80; stronger effect = lower value | activity change, negative = inhibition, % at 10 µM | 360,000 compounds, 3.2% hits; in the data active = activity change below about -30%
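After overnight tetracycline induction at 30 C, force-coupled D1 HEK293 cells took up a no-wash calcium dye at room temperature. Compounds were added and monitored 180 s, and the response to EC80 dopamine was then recorded.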
USP1-UAF1 inh = Inhibitors of USP1/UAF1: Primary Screen; Ubiquitin carboxyl-terminal hydrolase 1 (Homo sapiens), O94782; recombinant USP1/UAF1, Ub-Rhodamine cleavage fluorescence; Potency, µM (doses to about 57.1 µM), hits mostly inhibitors; 390,000 compounds, 0.23% hits; active = well fitted inhibition curve with a large enough effect; inconclusive = small, poorly fitted or top-dose-only effect; inactive = no such curve, though single readings can be large or run the other way; also: nearly all actives have a fitted effect of over 60% in size
Target sequence (O94782 whole entry, looked up): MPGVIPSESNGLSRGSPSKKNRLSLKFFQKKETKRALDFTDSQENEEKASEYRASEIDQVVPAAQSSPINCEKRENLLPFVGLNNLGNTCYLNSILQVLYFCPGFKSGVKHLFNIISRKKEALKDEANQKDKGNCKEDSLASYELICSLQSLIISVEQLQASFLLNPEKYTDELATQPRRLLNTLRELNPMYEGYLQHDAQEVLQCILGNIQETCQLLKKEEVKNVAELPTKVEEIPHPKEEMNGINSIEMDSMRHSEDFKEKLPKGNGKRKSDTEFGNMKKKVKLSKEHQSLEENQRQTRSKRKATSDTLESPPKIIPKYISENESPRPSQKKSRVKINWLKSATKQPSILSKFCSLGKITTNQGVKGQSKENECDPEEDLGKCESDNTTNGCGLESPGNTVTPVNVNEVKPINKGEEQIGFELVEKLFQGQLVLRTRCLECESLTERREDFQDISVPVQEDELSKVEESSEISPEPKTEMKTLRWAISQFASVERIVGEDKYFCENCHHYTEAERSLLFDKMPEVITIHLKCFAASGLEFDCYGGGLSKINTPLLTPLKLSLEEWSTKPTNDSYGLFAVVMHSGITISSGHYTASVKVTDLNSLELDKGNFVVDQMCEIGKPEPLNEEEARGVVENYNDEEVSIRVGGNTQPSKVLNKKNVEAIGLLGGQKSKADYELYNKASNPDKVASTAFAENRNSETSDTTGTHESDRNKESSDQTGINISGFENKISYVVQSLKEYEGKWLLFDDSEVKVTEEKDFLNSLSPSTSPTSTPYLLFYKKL
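In this screen, compounds sit with the deubiquitinase complex (1nM) for 15 min at room temperature before Ub-Rho is added at 150nM final. Fluorescence rise is then followed for 6 reads every 60 seconds.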
TRHR PAM = qHTS for Small Molecule Agonists and Allosteric Enhancers of Human TRH Receptor: Primary Screen for Enhancers | Thyrotropin-releasing hormone receptor (Homo sapiens), P34981 | TRHR cells, fluo-8 calcium fluorescence, EC20 TRH enhancement | enhancement, % at 2 µM | 360,000 compounds, 0.66% hits | AID 493056, 2011; in the data active = enhancement above about 30%
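TRHR-expressing cells loaded with fluo-8 calcium dye were read kinetically (ex 480/em 530) during compound addition, then stimulated with an EC20 of TRH (10 nM final). Enhancement of the Gq-mediated intracellular calcium response was scored.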
TRHR ag = qHTS for Small Molecule Agonists and Allosteric Enhancers of Human TRH Receptor: Primary Screen for Agonists; TRHR cells, calcium flux fluo-8, FDSS agonist mode; activation, % at 2 µM; 360,000 compounds, 0.18% hits; AID 493084, 2011
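TRHR-expressing cells, plated overnight in medium with 10% serum, were loaded with fluo-8 calcium dye at room temperature. After a 10 s baseline, library compound was pin-added and calcium release was recorded kinetically (ex 480/em 530) as agonist response.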
Each line names hits and unclear results; the compound was inactive in the other large screens. This is a sample that favours compounds with a hit; in the whole collection about 4.4% have one here. Rule as the data show it, unless noted: active = activation above about 30%; inactive = the rest.

CCCCn1c(O)c(/C=C/C=C/C=Nc2ccccc2)sc1=S	D1 antag -31.0, USP1-UAF1 inh inconclusive
O=C1CC(c2ccsc2)Sc2ccccc2N1 (configuration not stated)	D1 antag -32
Cc1cccc(-c2nc(Cn3c(SCc4cc(C)ccc4C)nc4ccncc43)c(C)o2)c1	none
CC1CCN(c2ccc(-c3nc(C(C)C)no3)cc2[N+](=O)[O-])CC1	none
COc1ccc(NC(=O)Cn2c(=O)n(CCCC(=O)NCc3ccccc3Cl)c(=O)c3ccccc32)c(OC)c1	none
COc1ccc(F)c(CN(C)CC2CCCN(CCc3ccc(F)cc3)C2)c1 (configuration not stated)	D1 antag -57.6
CC(C)(C)OC(=O)NCc1ccc(CNC(=O)c2nc[nH]c2C(=O)NCc2ccccc2)cc1	D1 antag -53
CC(C)Nc1nc(Oc2cccc(Cl)c2Cl)cc(C(F)(F)F)n1	D1 antag -32
CCOC(=O)c1cc2c(n(-c3ccc(Cl)cc3)c1=O)CCCC2=O	D1 antag -30.4
O=C(c1ccc(Cn2cnnn2)cc1)N1CCCC(Nc2ccc(F)cc2)C1 (configuration not stated)	none
O=C(Nc1ccc(Br)cc1)c1cccc(S(=O)(=O)Nc2ccccn2)c1	D1 antag -62
CC(C)c1ccc(NC(=O)C2(C)Cc3ccccc3C(=O)O2)cc1 (configuration not stated)	none
CC(C)Sc1nc2ccc(Br)cc2[nH]1	D1 antag -32.8
CCOc1cccc(CNc2ccc(O)cc2)c1OCc1ccc(Cl)cc1Cl	USP1-UAF1 inh 32µM
COc1cccc(/C=N/NC(=O)c2ccc(N(C)S(=O)(=O)c3ccccc3)cc2)c1OC	D1 antag -36
O=C(CN1C(=O)CC(c2ccco2)Sc2ccccc21)Nc1cccc(C(F)(F)F)c1 (configuration not stated)	none
O=C(CN1CCC(n2nnc3cc(F)ccc32)CC1)NC1CC1	D1 antag -49
Cc1ccc(CNC(=O)CN(c2cccc([N+](=O)[O-])c2)S(C)(=O)=O)cc1	D1 antag -35.4
CCCCc1nc2ccccc2c(NC(=O)CNC(C)(C)C)c1CCC	none
CCC1CCCCN1CCCNC(=O)CN1C(=O)COc2ccc(S(=O)(=O)N3CCOCC3)cc21 (configuration not stated)	D1 antag -38
Cn1c(=O)[nH]c(=O)c2c1nc1n2CCN1Cc1ccccc1	D1 antag -61
Cc1cccc2c1-c1sc(C(=O)Nc3cccc([N+](=O)[O-])c3C)cc1CO2	D1 ag 31
CCOc1ccc(NC(=O)Cn2c(=O)c(CNc3ccc(CC)cc3)cc3cc4c(cc32)OCO4)cc1	USP1-UAF1 inh inconclusive
CCOC(=O)c1ccc(NC(=O)CSc2ccc(-c3sc(C)nc3C)nn2)cc1	D1 antag -42
COc1cc(-c2nc(-c3ccc4c(c3)[nH]c(=O)n4C)no2)cc(OC)c1OC	USP1-UAF1 inh inconclusive
Cc1ccc(/C=N/NC(=O)c2nnn(-c3nonc3N)c2-c2ccccc2)o1	D1 ag 34.4
S=C(Nc1ccccc1Cl)N(CCCN1CCOCC1)Cc1ccccn1	none
CCOC(=O)C1=C(O)C(=O)N(c2ccc(S(N)(=O)=O)cc2)C1c1ccc(Cl)cc1 (configuration not stated)	D1 antag -38
CCCCOC(=O)c1ccc(NC(=O)c2ccc3c(c2)CCN3S(C)(=O)=O)cc1	none
COc1cccc(-n2c(=O)c3c(C)c(C(=O)N(C)C)sc3n(CC(=O)NCC3CCCO3)c2=O)c1 (configuration not stated)	D1 antag -30
Cc1cnc(C(=O)OCC(=O)c2ccc(F)c(F)c2)cn1	none
COc1ccc(C(=O)NCCSC2CCCCC2)cc1	D1 antag -42.9
O=C(O)c1cccc(Nc2ccc([N+](=O)[O-])cn2)c1	D1 antag -35.1
O=C(COC(=O)c1cnccn1)c1ccc(C2CCCCC2)cc1	TRHR PAM 34
CCc1ccc(-n2nc(C)c3c(C(=O)N4CCN(c5ccccc5)CC4)cc(C)nc32)cc1	D1 antag -36
CC(C)C(=O)Nc1c(C(=O)N2CCN(c3ccccc3F)CC2)oc2ccccc12	none
Cn1c(=O)n(C)c2cc(N3CCCCC3)c(NC(=O)c3ccc(Cl)cc3)cc21	none
O=C(Nc1ccc2c(c1)CCCN2C(=O)c1ccco1)c1cc([N+](=O)[O-])ccc1Cl	D1 antag -42
O=C1CCN(Cc2ccccc2)CCN1[C@H](CO)Cc1ccccc1	none
O=C1CN(C(=O)Cc2ccccc2)C(c2ccc(F)cc2)c2cc(Br)ccc2N1 (configuration not stated)	D1 antag -48.3, USP1-UAF1 inh inconclusive
CCOc1ccc(NC(=O)CC2C(=O)OCCN2CC)cc1 (configuration not stated)	none
CCOC(=O)C1=NOC2C(=O)N(c3ccc(Cl)cc3Cl)C(=O)C12 (configuration not stated)	none
Cc1cc(C(=O)Nc2cccc([N+](=O)[O-])c2C)cs1	none
O=C(Nc1cccnc1)c1ccc(COc2ccccc2Br)o1	none
Cc1ccc([N+](=O)[O-])cc1NC(=O)CCSc1ccc(Cl)cc1	D1 ag 34, D1 antag -42
O=C(CN1CCC(O)(c2ccc3c(c2)OCO3)CC1)N1CCOCC1	none
CC(=O)Cc1nsc(NC(=O)c2ccccc2)n1	none
O=C(NC(=O)c1ccccc1O)c1ccc(C(F)(F)F)cc1	D1 ag 37
COc1ccc(N2CCN(CCNC(=O)Nc3ccc(C)c(Cl)c3)CC2)cc1	D1 ag 30.6
O=C(O)c1ccccc1C(=O)Nc1ccc(Nc2ccc([N+](=O)[O-])cc2[N+](=O)[O-])cc1	TRHR PAM 34.7
Cc1ccc(-n2cnnn2)cc1S(N)(=O)=O	USP1-UAF1 inh inconclusive
O=[N+]([O-])c1cc(-n2cnnn2)ccc1N1CCC(Cc2ccccc2)CC1	D1 antag -35
COc1ccc(Br)cc1S(=O)(=O)N1CCN(S(=O)(=O)c2ccc3c(c2)OCCO3)CC1	none (no result: USP1-UAF1 inh)
COc1ccc(CCNC(=O)c2ccc(CN3CCC(Cc4ccccc4)CC3)cc2)cc1	none
Cc1nn(CC(=O)O)c(C)c1[N+](=O)[O-]	none
Cc1ccc(Cl)cc1N1CCN(C(=O)c2cc3ccc4cccnc4c3[nH]2)CC1	TRHR PAM 30.4
Cc1ccc(Cn2nnc3sc4c(c3c2=O)CCC(C)C4)cc1 (configuration not stated)	none
CCOc1ccc(NS(=O)(=O)c2ccc(NC(=S)NC(=O)CC(C)C)cc2)cc1	USP1-UAF1 inh inconclusive, TRHR PAM 32
CCOc1cc(CNc2ccc(O)cc2)cc(Cl)c1OCc1ccccc1	USP1-UAF1 inh 28µM
O=C(CCSCc1cnn(-c2ccccc2)c1-n1cccc1)NCc1ccc(Cl)cc1	D1 antag -52
